# The campaign covered roughly 69,000 compounds. About 8,600 (12%) showed an effect of 50% or more. Shown is part of a subset that was picked to be rich in strong results.
# Test system: Plasmodium berghei
# Experiment: Screen against P. berghei liver stage (PbLuc), transformed with Luciferase, at 10uM
# Format: functional, HepG2
# Settings: tested at 10 uM
row,SMILES,INHIBITION
1,Cc1ccc(C(=O)N2CCCN(C)c3ccc(F)cc32)o1,16.5%
2,CNC(=O)[C@H]1C[C@@H]2CN(C(=O)c3occc3C)C[C@@H]2N1S(C)(=O)=O,-0.371%
3,N#Cc1ccc2c(c1)CN(C(=O)c1nc[nH]n1)C2c1cnco1 (stereo not drawn),64.5%
4,COc1ccc(CN2CCCN(C(=O)C(C)n3ccnc3)CC2)cc1 (stereo not drawn),18.55%
5,Cc1nc2cc(C(=O)N3C[C@@H](NS(C)(=O)=O)[C@H](C(C)C)C3)ccc2[nH]1,39%
6,CCN(CC)CC1CCN(Cc2ccn(C)c(=O)c2)CC1,-18%
7,Cc1cc(C)nc(Nc2cncc(C3CCCN(S(C)(=O)=O)C3)n2)n1 (stereo not drawn),29.2%
8,CS(=O)(=O)N1C[C@H](NC(=O)c2ccno2)[C@@H]2OCCC[C@@H]21,38.5%
9,NC(=O)COc1ccc(CNCc2ccc(Cl)c(F)c2)cc1,0.426%
10,Cc1ccnc(C2CCCN2C(=O)c2cnccn2)n1 (stereo not drawn),3.91%
11,c1cc2nccc(CC3CCCN(Cc4ncc[nH]4)CC3)c2cn1 (stereo not drawn),32.4%
12,CNC(=O)[C@@H]1COC[C@H]2CN(C(=O)c3ccc(OC)cc3)C[C@H]21,-2.03%
13,COc1cccc(CCCNC(=O)N2CCC(O)(C(F)(F)F)C2)c1 (stereo not drawn),41.4%
14,CN(Cc1ccco1)[C@@H]1CN(CC2CCOCC2)C[C@@H]2CCCO[C@@H]21,38.1%
15,Cc1nc(COCc2cnc3n2CCN(C(=O)C2CC2)C3C)cs1 (stereo not drawn),33%
16,Cc1cc(C(NC(=O)CNS(C)(=O)=O)C(C)C)c(C)s1 (stereo not drawn),22.3%
17,c1cc2c(cc1-n1nc(C3CC3)nc1-c1csnn1)OCCO2,27.2%
18,CCOc1ccc(N2CCCN=C2NC(=O)c2cccc(Cl)c2)cc1,23.5%
19,Cc1nc(Nc2nnc(C)s2)cc(C2CCCN2C)n1 (stereo not drawn),21.6%
20,Cc1csc(C2CCCCN2C(=O)CN(C)C(C)C)n1 (stereo not drawn),-19.9%
21,c1ccc(Oc2cccc(OC34CCCN(CC3)C4)c2)cc1 (stereo not drawn),65.7%
22,COC(=O)CCCNC(=O)N1CCc2c(F)ccc(F)c2C1,28.7%

row,SMILES,INHIBITION
1,CCc1nnc(CN(C)c2cc(C)nc3c(C)c(C)nn23)o1,36.7%
2,COCCN1CCC(NC(=O)C(C)C)CC1,-34.4%
3,CC(C)c1nnc2n1CCN(CC(=O)N1CCc3ccccc3C1)C2,46.5%
4,COc1ccccc1OCC(=O)NS(=O)(=O)c1ccc(Cl)cc1F,29.5%
5,CC(NC(=O)c1cccc[n+]1[O-])C1CC1 (stereo not drawn),9%
6,Oc1cc(C2CCCCN2Cc2cccs2)nc(-c2ccccn2)n1 (stereo not drawn),86.3%
7,O=C(NCC1CCCN1Cc1ccccc1)NCC1(O)CCC1 (stereo not drawn),53.8%
8,CCc1nc2n(n1)CC(NCC1=Cc3ccc(OC)cc3OC1)CC2 (stereo not drawn),32.3%
9,COc1c(C2CCCN2C(=O)c2scnc2C)c(C)nn1C (stereo not drawn),25.1%
10,Cc1cnn(CC2CN(Cc3nc4ccccc4c(=O)[nH]3)CCO2)c1 (stereo not drawn),29.4%
11,Cc1nc2[nH]cnc(Nc3ccn(C)n3)c-2n1,25.9%
12,CCn1ccnc1C1CCN(C(=O)C(O)c2ccc(Cl)cc2)CC1 (stereo not drawn),6.66%
13,O=C(NC[C@H]1OC[C@@H]2CCN(Cc3ccco3)C[C@@H]21)c1ccnnc1,6.72%
14,CCn1nc2c(cc1=O)CN(Cc1nc(N)c3ccccc3n1)CC2,15.8%
15,Cc1cccc(CN2C[C@@H]3CN(C(=O)[C@H]4CCCO4)C[C@@H]3C2=O)c1,58.2%
16,O=S(=O)(N1CCOCC1)N1CCC(Oc2cnccn2)CC1,32.8%
17,O=C(CCc1nccs1)N1CCCC(n2ccnc2)C1 (stereo not drawn),-1.14%
18,O=C(NCCc1cc2nc(-c3ccncc3)ccn2n1)C1CCOCC1,17.14%
19,CN(C)CCNC(=O)c1sc2ccccc2c1C1CCC(CN)CC1 (stereo not drawn),-77.3%
20,CC(c1ccncc1)n1cc2nc(N(C)C)[nH]cc-2c1=O (stereo not drawn),-27.5%
21,CN1C[C@@H]2CN(Cc3ccsc3)CCC[C@]2(C(=O)O)C1,-64.1%
22,Cc1cccc(CN2Cc3ncn(C)c3C(COCC(=O)N(C)C)C2)n1 (stereo not drawn),-10.3%

row,SMILES,INHIBITION
1,COc1cc2c(cc1C1CC(=O)NCc3nc(N(C)C)sc31)CCC2 (stereo not drawn),27.6%
2,Cc1ncsc1CN1CC[C@H]2C(=O)N(c3ccccc3)CCO[C@H]2C1,23.3%
3,Cn1nc(C2CCN(C(=O)CN3CCCCC3)CC2)c2cccnc21,23.2%
4,CCOc1ncccc1NC(=O)N1CCN(c2cccc(C)c2C)CC1,90.4%
5,CC(C)CN1CCN(C)C(CCO)C1 (stereo not drawn),34.4%
6,Cc1cnn(CC2CCCCN2C(=O)c2csc(C)n2)c1 (stereo not drawn),23.5%
7,CCOCC(=O)NCCCn1ccnc1-c1ccccc1,16.5%
8,Cc1csc(N2CCN(CC(=O)Nc3ccncc3)CC2C)n1 (stereo not drawn),71.75%
9,O=C(c1cnoc1)N1CCC[C@]2(C[C@@H](Oc3ccccn3)CO2)C1,-27.9%
10,O=C1CCCCCN1Cc1nc(C2(c3ccc(F)cc3)CCOC2)no1 (stereo not drawn),-26.8%
11,O=S(=O)(c1cccs1)N1CCN(Cc2nc(-c3ccco3)cs2)CC1,57.1%
12,OCC1(Cc2cccc(Cl)c2)CCCN(c2ncccn2)C1 (stereo not drawn),11.4%
13,O=C(c1ccncc1F)N1CCc2ncnc(-c3ccncc3)c2CC1,-7.39%
14,CC(C)N1CCN(C(=O)c2csc3nc(-c4ccc(Cl)cc4)cn23)CC1,37.9%
15,CCc1ccc(C(C)NC(=O)CN(C)Cc2ccc(C)o2)cc1 (stereo not drawn),-27%
16,c1ccc(CN2CCC3(COCc4cnc(NCC5CC5)nc43)C2)cc1 (stereo not drawn),43.9%
17,Cc1nc(NC(=O)c2cccnc2N2CCOCC2)sc1C,62.9%
18,CCOc1ncnc2c1CCN(S(=O)(=O)c1ccccc1)CC2,41.2%
19,Cc1noc(C)c1CN1C[C@H](C)[C@]2(CCN(Cc3cccnc3)C2=O)C1,13.7%
20,Cc1ccccc1C(O)c1ccncc1 (stereo not drawn),1.95%
21,CN1C(=O)CC(c2cnn(C)c2)C12CCN(C(=O)c1cccn1C)CC2 (stereo not drawn),26.4%
22,CN(C)c1nc(NCCCN2CCc3ccccc32)ncc1F,55.1%

row,SMILES,INHIBITION
1,CC1(C(=O)NCc2cccc(C(F)(F)F)c2)CCOCC1,15.9%
2,CCN1CCCC(CNC(=O)C2(c3cc(C)cc(C)c3)CCC2)C1 (stereo not drawn),51.1%
3,O=C1CO[C@@H]2CN(C3CCOCC3)C[C@H]2N1Cc1ccncc1,73.6%
4,COc1ccc(CN2CCCC2)cc1Oc1cccc(C#N)n1,57.5%
5,Cc1cc(C)c2cc(CNCc3ccc(C)o3)c3nn(C)c(=O)n3c2c1,54.5%
6,Cc1cnc(N2Cc3nccn3CC(Cn3ncccc3=O)C2)nc1 (stereo not drawn),38.2%
7,c1cnc(N2CCO[C@H]3CN(Cc4cc[nH]n4)C[C@H]32)cn1,-15.3%
8,Cc1ccc(N2C[C@@H](CN3CCOCC3)[C@@H](CO)C2)nn1,20.4%
9,O=C1NCC2=Nc3ccccc3NC(c3ccccc3)C12 (stereo not drawn),7.92%
10,Nc1ccnc(N2C[C@H]3CC[C@@H](C2)N(CC2CCC2)C3=O)n1,-32.4%
11,COC(C(=O)N1CCCN(Cc2cscn2)CC1)c1ccccc1 (stereo not drawn),54.3%
12,COc1ccccc1CNC(=O)c1ccccc1-n1cnc(CN)c1,-1.85%
13,CCC(CO)NCc1ccc(-c2ccc(F)c(Cl)c2)o1 (stereo not drawn),18.8%
14,Cc1ccc(CN2CCC[C@]3(C(=O)O)CN(c4ncccn4)C[C@@H]3C2)o1,15.9%
15,O=C(CN1CCCC1Cn1cncn1)Nc1cccnc1 (stereo not drawn),-9.86%
16,Cc1ccc(N2CCc3c(CN(C)Cc4ccco4)cncc3C2)nn1,-11.2%
17,CCc1[nH]c2c(CNc3cnccn3)cc(F)cc2c1C,56.3%
18,CCS(=O)(=O)N1C[C@@H](C(=O)NC(C)C)[C@@]2(Cc3ccccc3C(=O)N2)C1,-8.31%
19,Cc1noc(C)c1CN1CCn2cc(CNc3ccccn3)nc2C1,88.1%
20,O=C(CCc1nc2cccnc2[nH]1)Nc1ccc2c(c1)NC(=O)CO2,14.8%
21,CC(C)c1nc(CN2CCCC2Cn2cccn2)no1 (stereo not drawn),19.6%
22,NS(=O)(=O)CCCNC(=O)c1cnc(-c2ccsc2)s1,41.4%

row,SMILES,INHIBITION
1,COc1ccc2[nH]cc(C(=O)CNc3nccs3)c2c1,12.8%
2,O=S(=O)(CC1CCCN1S(=O)(=O)c1cccnc1)c1ccccc1 (stereo not drawn),13.2%
3,COCCC(=O)N1CC[C@@H]2O[C@@H](C)C[C@H]2C1,18.8%
4,Cc1cccc(CN2C[C@@H]3CN(C(=O)C4CCOC4)C[C@@H]3C2=O)c1 (stereo partly drawn),53%
5,CNC(=O)CCOC(=O)c1cccc(-n2cccn2)c1,77.7%
6,NC(=O)NCCC(=O)NCc1nn(-c2ccccc2)c2c1CCC2,15.115%
7,CN(C)CCN1CCO[C@H]2CN(Cc3cnn(C)c3)C[C@H]21,-57.1%
8,O=C(NC1CCCc2nc(N3CCOCC3)ncc21)C1CCCCC1 (stereo not drawn),17.1%
9,Fc1ccc(OCCNC2CCN(Cc3ccccn3)CC2)c(F)c1,53.6%
10,CN1CCC(c2cccc(CCC(=O)NCC(N)=O)n2)CC1,-6.92%
11,Cc1cnn(C2CN(Cc3nc(-c4cccnc4)no3)C2)c1,18.2%
12,COCCNc1nc(NCCc2ccccc2)nc2nccnc12,-14.9%
13,CC1(c2ccc(Br)cc2)CC(=O)N(CCC(N)=O)C1=O (stereo not drawn),-48.3%
14,CCC(CN1CCOCC1)n1cncc1-c1ccc2c(c1)CCN2CC (stereo not drawn),61.9%
15,CC(=O)N1CCCN(CCCc2ccccc2)CC1,15.2%
16,Cc1ccc(CNCc2nnc3n2CC(C(F)(F)F)CC3)o1 (stereo not drawn),65.9%
17,COCCN(CC1CC1)c1nc(CCN)nc2sc(C)c(C)c12,65.3%
18,COc1cccc(CC(=O)N2CC[C@@H]3CN(C)S(=O)(=O)[C@@H]3CC2)c1,-1.28%
19,Cc1cc(NC(=O)CN2CCc3cncnc3C2)on1,43.3%
20,CN(C)[C@H]1CCCCN(C(=O)COCc2nc3cc(F)ccc3[nH]2)C1,51.3%

# Reference: ChEMBL document CHEMBL4513216, “Probing the Open Global Health Chemical Diversity Library for Multistage-Active Starting Points for Next-Generation Antimalarials” (ACS Infect Dis, 2020)
